Screening data from PubChem BioAssay.
MCF10A rerep = DNA re-replication induction in MCF 10a cells. AID 624296. MCF 10A DNA re-replication, Hoechst nuclear intensity, 48 h. hit rate 2.9% among 350,000. Potency, µM (series often up to 46.1 µM), for inactives: top-dose activity, positive = re-replication, actives largely listed as activators; further: potency means the concentration at half of the fitted maximal effect; % of control where 0% means no effect; nearly all actives have a fitted effect of over 50% in size
Gal4-VP16 FLuc = inhibits Gal4-VP16 luciferase reporter, ROR gamma counter-screen; Drosophila S2 Gal4-VP16 UAS-luciferase, luminescence, 20 h; Potency, µM (series often up to 53.6 µM), for inactives: top-dose activity, negative = inhibition, actives largely listed as inhibitors; hit rate 3.5% among 310,000;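 further: Gal4-VP16 expression switched on by copper sulfate through the metallothionein promoter; potency means the concentration at half of the fitted maximal effect; on the % scale 0 is the no-effect control and ±100 the full control effect; nearly all actives have a fitted effect of over 50% in size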
RORgamma inh = blocks mouse ROR gamma transcriptional activity. P51450. Drosophila S2 Gal4-RORgamma UAS-luciferase reporter, 20 h. Potency, µM (doses to about 53.6 µM), for the others: top-dose activity change, negative = inhibition, actives largely listed as inhibitors. hit rate 5.4% among 310,000; further: potency means the concentration at half of the fitted maximal effect; on the % scale 0 is the no-effect control and ±100 the full control effect; nearly all actives have a fitted effect of over 60% in size
Target sequence (P51450 whole entry, looked up, the tested form may be a part): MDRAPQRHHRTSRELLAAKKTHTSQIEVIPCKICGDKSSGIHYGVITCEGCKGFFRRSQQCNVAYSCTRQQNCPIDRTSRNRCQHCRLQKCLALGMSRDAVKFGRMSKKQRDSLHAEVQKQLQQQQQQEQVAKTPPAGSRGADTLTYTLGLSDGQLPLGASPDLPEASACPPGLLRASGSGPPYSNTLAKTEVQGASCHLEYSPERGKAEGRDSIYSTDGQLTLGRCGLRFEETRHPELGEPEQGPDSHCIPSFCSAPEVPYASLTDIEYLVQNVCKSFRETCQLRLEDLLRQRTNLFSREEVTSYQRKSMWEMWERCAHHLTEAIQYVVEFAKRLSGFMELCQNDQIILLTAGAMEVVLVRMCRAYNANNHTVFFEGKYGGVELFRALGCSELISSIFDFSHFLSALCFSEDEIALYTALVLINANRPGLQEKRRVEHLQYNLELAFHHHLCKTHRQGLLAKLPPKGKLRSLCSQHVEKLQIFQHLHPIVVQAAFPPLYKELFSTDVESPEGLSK
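Luminescence from a UAS-regulated Photinus luciferase reporter in stably transfected Drosophila Schneider cells is measured; decreased signal marks ROR gamma inhibition. Fusion expression is induced by 700 uM copper sulfate for 20 hr.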
SW480 rereplic = induces DNA re-replication in SW480 colon adenocarcinoma cells; SW480 DNA re-replication, Hoechst DNA content imaging, 48 h; AID 624297; Potency, µM (top dose mostly 46.1 µM), for inactives: top-dose re-replication activation, actives largely listed as activators; hit rate 1.8% among 340,000; further: potency means the concentration at half of the fitted maximal effect; % of control where 0% means no effect; nearly all actives have a fitted effect of over 55% in size
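Compounds, transferred as 23 nL by pin tool, were incubated with cells for 48 hr; DNA content per nucleus was then quantified by Hoechst staining and fluorescence plate imaging.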
IL1B secr inh = blocks inflammasome-driven IL-1 beta release | THP-1 LPS/ATP IL-1B secretion, AlphaLISA, 16 h; active compounds read low | activity change, % at 57.5 µM | hit rate 4.7% among 360,000 | AID 743279; in the data active means activity change below about -50%; inconclusive means mostly about -30% to -49%; further: on the % scale 0 is the no-effect control and ±100 the full control effect
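Secreted IL-1B measured by AlphaLISA bead assay after 16 h compound exposure of THP-1 cells; compounds (final up to 57.5 uM) added 1 h before LPS (250 ng/mL) and ATP (1.25 mM) stimulation; lower signal means less secretion.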
Active calls of the source: *; ? = inconclusive; . = no result shown; [ ] = remark or other dose. Most compounds without a hit are left out; they make up all but 11% or so of the library. Unless noted, the call rests on the fitted dose curve; in most records, active means well fitted curve in the direction sought with a large enough effect; inconclusive means small, poorly fitted or top-dose-only effect, or another doubt; inactive means no such curve, though single readings can be large; an effect the other way counts as inactive or inconclusive.

SMILES | MCF10A rerep | Gal4-VP16 FLuc | RORgamma inh | SW480 rereplic | IL1B secr inh
CCOC(=O)c1ccc(NC(=S)N2CCCC(C)C2)cc1 (stereo unspecified) | -2.7% | ? | 12.6µM* | -1.3% | 21.8
COc1ccnc(Oc2ccccc2)c1C#N | 1.1% | -3.4% | 3.9% | 1.1% | -7.3
COc1ccc(Cn2c(SCc3ccccc3C)nc3cc(OC)c(OC)cc3c2=N)cc1 | . | 22.4µM* | ? | . | .
CCOc1c2ccc(C(=O)NCC34CC5CC(CC(C5)C3)C4)cc2nn1CC | -29.2% | 11.2µM* | ? | 18.7%[9.22 µM] | ?
O=C(NCC1CCCO1)c1cccs1 (stereo unspecified) | 2.3% | -8.3% | -3.1% | -5.3% | -6.5
O=C(/C=C/c1ccc(Cl)cc1Cl)NC(=S)Nc1ccccn1 | 6.8% | 5.01µM* | 2.82µM* | -1.5% | -22.4
Cc1ccsc1/C=N/Nc1nc2ccccc2s1 | 0.0% | 0.891µM* | 0.562µM* | -3.2% | -12.3
CCOC(=O)CSc1nc2ccc(N3CCOCC3)cc2c(=O)n1Cc1ccccc1 | ? | ? | 12.6µM* | -10.2% | 11.7
Cc1ccc(S(=O)(=O)N2CCOCC2)cc1C(=O)NCCc1ccc(Cl)cc1 | -38.9% | . | . | 2.5% | 7.8
CC(C)(C)c1ccccc1NC(=O)Nc1nc(C(N)c2ccccc2)cs1 (stereo unspecified) | . | . | . | . | -16.2
Cc1ccc(C)c(OCC(O)CN2CCC(CN3C(=O)c4cccc5cccc(c45)C3=O)CC2)c1 (stereo unspecified) | ? | -13.9% | -5.6% | -0.6% | -97.0*
Cc1ccc(S(=O)(=O)Nc2ccc(Cl)cc2O)cc1 | . | . | . | . | -21.0
O/N=C/c1ccccc1OCc1ccccc1Cl | 0.6% | -5.3% | -18.0% | 2.4% | -27.3
COc1ccc(C(=O)NCCS(=O)(=O)N2CCCC2)cc1 | -0.3% | . | . | -2.8% | -6.6
CCOC(=O)CNC(=O)O[C@@H]1C(=O)c2cc(Br)ccc2O[C@H]1c1cccc(OC)c1 | . | -21.1% | -8.2% | . | .
O=C(COc1ccccc1Cl)NCc1ccco1 | 1.6% | ? | ? | -2.8% | -3.7
CC(C)(C)c1ccccc1NC(=O)Nc1nc(C(N)Cc2ccc(F)cc2)cs1 (stereo unspecified) | . | . | . | . | -53.3*
